Assay outcomes: PubChem, several laboratories
FXN GAA850 act: FXN promoter activators, primary screen, cell-based, luciferase luminescence, HEK293 lucGAA850; 360,000 tested, 0.56% active; AID 540364, 2011; activation, % at 6 µM; HEK293 lucGAA850 FXN promoter luciferase reporter, 24 h; percent of 10 µM SAHA response;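 active means activation above the average of all compounds screened plus 3 SD, cutoff fixed separately per campaign, cut at about 7.5% in these data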;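 further: 0% = DMSO wells and 100% = 10 µM SAHA wells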
SMARCA2 act: SMARCA2 (BRM) function activators, primary screen, cell-based, luminescence, high throughput; 370,000 tested, 1% active; AID 652017, 2013; activation, % at 9.1 µM; MG213 cells, MMTV-luciferase reporter, dexamethasone, overnight; in the data active means activation above about 7.8%;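 further: 0% = vehicle wells and 100% = reference activator wells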
Gli-Sufu antag: Gli-Sufu pathway antagonists, primary screen, luciferase luminescence, Sufu-KO-LIGHT cells, uHTS; Sufu-KO-LIGHT fibroblasts, Gli luciferase reporter luminescence; inhibition, % at 5 µM; 340,000 tested, 0.74% active; AID 588413, 2011;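 active means inhibition above about 55%, limit read from the data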;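 further: 0% = DMSO-treated cells and 100% = wells with medium but no cells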
Cardio protect: cardioprotection against H2O2-induced cell death, primary screen, uHTS, H9c2 cells, ATPLite luminescence. protection from H2O2 cell death, % at 20 µM. 360,000 tested, 0.63% active. AID 588492, 2011. H9c2 cardiomyocytes, H2O2 injury protection, 2 h;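 active means compounds giving at least 50% protection of heart cells from peroxide-induced death in the single-dose screen, raw or plate-pattern-corrected value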;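 further: 0% = DMSO wells with peroxide and 100% = DMSO wells without peroxide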
COUP-TFII inh: NR2F2 transcriptional activity inhibitors, primary screen, cell-based, luciferase reporter, HEK293T, luminescence | HEK293T NGFI-A luciferase reporter | inhibition, % at 8.6 µM | AID 686940, 2013 | 370,000 tested, 0.7% active;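 active means inhibition above a per-plate cutoff, mean inhibition of test wells between control levels plus 3 SD, cut at about 38% in these data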;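 further: cells cotransfected with COUP-TFII expression vector driving the NGFI-A reporter; 0% = median of COUP-TF2 test wells and 100% = reporter-only cells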
Target sequence (P24468 whole entry, looked up): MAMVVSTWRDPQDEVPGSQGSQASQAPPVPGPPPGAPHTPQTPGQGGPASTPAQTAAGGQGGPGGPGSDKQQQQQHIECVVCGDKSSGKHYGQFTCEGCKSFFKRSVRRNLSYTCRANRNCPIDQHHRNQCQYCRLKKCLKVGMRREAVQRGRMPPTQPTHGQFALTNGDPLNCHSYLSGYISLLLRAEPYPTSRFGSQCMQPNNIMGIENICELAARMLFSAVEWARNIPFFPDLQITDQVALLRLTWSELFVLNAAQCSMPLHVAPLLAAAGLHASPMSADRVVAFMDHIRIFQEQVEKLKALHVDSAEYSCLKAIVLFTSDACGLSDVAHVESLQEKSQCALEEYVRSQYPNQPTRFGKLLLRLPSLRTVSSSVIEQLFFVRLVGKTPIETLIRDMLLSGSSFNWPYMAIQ
GalR3 antag: GalR3 antagonists in HEK293 cells, primary screen, cell-based, fluorescence readout | AID 651719, 2012 | inhibition, % at 3 µM | 360,000 tested, 0.44% active | Galanin receptor type 3 (Homo sapiens), O60755 | HEK293 GalR3-CNG cAMP membrane potential fluorescence; galR3 body fused to GalR1 C-terminus;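 active means inhibition above the screen-wide average plus 3 SD, cut at about 13% in these data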;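 further: forskolin and galanin both at EC90 stimulate the cells; cAMP rise reported by CNG channel membrane potential dye signal; 0% = forskolin plus galanin with DMSO and 100% = forskolin alone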
Target sequence (O60755 1-299 limits assumed): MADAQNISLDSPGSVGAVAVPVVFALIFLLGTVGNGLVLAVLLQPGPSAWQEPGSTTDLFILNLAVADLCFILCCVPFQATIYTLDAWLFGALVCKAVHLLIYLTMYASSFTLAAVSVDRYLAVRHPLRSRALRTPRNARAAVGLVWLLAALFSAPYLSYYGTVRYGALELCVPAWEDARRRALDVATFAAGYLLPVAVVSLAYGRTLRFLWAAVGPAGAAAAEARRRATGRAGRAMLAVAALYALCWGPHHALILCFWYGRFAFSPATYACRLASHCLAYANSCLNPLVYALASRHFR
GalR3 conf: GalR3 antagonist hit confirmation, cell-based, fluorescence, triplicate | HEK293 GalR3 CNG cAMP biosensor, membrane potential fluorescence; galR3 fused to GalR1 carboxy tail; challenged with forskolin and galanin at EC90 | inhibition, % at 3 µM | shares compounds with GalR3 antag | AID 652245, 2013 | 1,600 tested, 59% active;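 active means inhibition above the primary screen's cutoff, the mean inhibition of all screened compounds plus 3 SD, cut at about 13% in these data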;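 further: 0% = forskolin plus galanin and 100% = forskolin alone with DMSO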
CNG parental: nonspecific cAMP agonists in parental HEK-CNG cells, counter-screen for GalR3 antagonist project, cell-based, fluorescence, high throughput; shares compounds with GalR3 antag; HEK293-CNG parental cells, cAMP membrane potential fluorescence; normalised: DMSO wells 0%, forskolin wells 100%; activation, % at 3 µM; 1,600 tested, 10% active; AID 652268, 2013; in the data active means activation above about 1.3%
SMARCA2 conf: SMARCA2 (BRM) function activators, confirmation, cell-based, luminescence, triplicate; shares compounds with SMARCA2 act; MG213 cells, MMTV-luciferase with dexamethasone, overnight; MG213 cells expressing E1A, Rb sequestered; DMSO wells 0%, reference activator 100%; activation, % at 9.1 µM; 3,500 tested, 30% active; AID 652260, 2013;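 active means activation above its plate's cutoff, the mean activation of tested wells plus 3 SD, cut at about 7.9% in these data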
VP16 Luc act: GAL4-VP16 luciferase reporter activation, counter-screen for SMARCA2 (BRM) activator project, cell-based, pG5luc, luminescence, high throughput; shares compounds with SMARCA2 act; HEK293 GAL4-VP16 pG5luc reporter; scaled: DMSO wells 0%, SAHA wells 100%; activation, % at 9.1 µM; 3,500 tested, 41% active; AID 686939, 2013;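 active means activation above the solvent-only control well mean plus 3 SD, averaged across control plates, cut at about 5.2% in these data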
Gal4-VP16 ctr: Gal4-VP16 luciferase reporter inhibitors, counter-screen for COUP-TFII antagonist project, cell-based, luminescence, HEK293 | shares compounds with COUP-TFII inh | inhibition, % at 8.5 µM | 2,500 tested, 25% active | AID 687007, 2013; in the data active means inhibition above about 13%
COUP-TFII conf: NR2F2 transcriptional activity inhibitors, confirmation, cell-based, luciferase reporter, HEK293, triplicate; inhibition, % at 8.5 µM; HEK293 NGFI-A luciferase reporter, luminescence; 2,500 tested, 45% active; shares compounds with COUP-TFII inh;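 active means mean inhibition over three repeats above a set limit taken from the earlier primary screen, cut at about 38% in these data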;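 further: 100% = cells given the luciferase reporter alone without the COUP-TF2 vector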
An asterisk follows results filed as active; nt = no result given. Shown are actives, neighbours in structure and some others; about 3.4% of the full set was active somewhere.

SMILES | FXN GAA850 act | SMARCA2 act | Gli-Sufu antag | Cardio protect | COUP-TFII inh | GalR3 antag | GalR3 conf | CNG parental | others
c1cncc(-c2nnc3sc(C4CCCCC4)nn23)c1 | 2 | 0 | 5 | 28 | -14 | nt | 4 | 0
Cc1ccnc(NS(=O)(=O)c2ccc(-n3cccn3)cc2)c1 | 0 | -1 | 3 | 4 | 3 | 2 | nt | nt
O=C(COC(=O)c1ccc2c(c1)S(=O)(=O)N=C1CCCCCN12)NCCc1ccc(F)cc1 | 0 | 1 | -5 | -2 | 0 | -4 | nt | nt
Cc1cc(C)n2nc(C(=O)NCc3ccccc3)nc2n1 | -3 | 2 | 2 | 3 | 23 | nt | 5 | 0
O=C(Nc1scc(-c2ccc(F)cc2)c1C(=O)O)c1ccco1 | 1 | -3 | -4 | -13 | -16 | 1 | nt | nt
COC(=O)C(C)Sc1nc2c(c(=O)[nH]c(=O)n2C)n1CCC(C)C (centres undefined) | 2 | 2 | 1 | 1 | -21 | 55* | 13* | 1
O=C(Nc1ccccc1)Nc1cc([N+](=O)[O-])ccc1F | 0 | -3 | 0 | -6 | 13 | 21* | -3 | -1
Cc1cc(/C=N/n2cnnc2)c(C)n1-c1ccc(OCc2ccc(Cl)cc2)cc1 | -9 | -3 | 63* | -34 | 68* | 41* | 64* | 1 | Gal4-VP16 ctr=41*;COUP-TFII conf=88*
COc1cc2c(cc1OC)-c1cc(Nc3ccc(C)cc3)nc(=O)n1CC2 | 6 | 9.9* | -9 | 11 | -6 | 45* | 59* | 0 | SMARCA2 conf=9.2*;VP16 Luc act=4
C=CCC1(CC=C)CCCN1C(=O)c1cc(COc2cncc(Cl)c2)on1 | -2 | -3 | nt | -14 | 48* | 45* | 62* | 1 | Gal4-VP16 ctr=-14;COUP-TFII conf=29
Cc1ccc(-n2c(=O)cc(N3CCN(C(=O)c4ccco4)CC3)[nH]c2=O)cc1 | 0 | -1 | 0 | 0 | -46 | 15* | 0 | 0
O=C(CCN1C(=O)S/C(=C\C=C\c2ccccc2)C1=O)Nc1ccc(O)cc1 | -1 | 2 | -17 | -6 | -17 | -6 | nt | nt
CCc1ccc(NC(=O)c2n[nH]c(=O)c3ccccc23)cc1 | 6 | 8.6* | -86 | -4 | -38 | 15* | 4 | 0 | SMARCA2 conf=7;VP16 Luc act=6.3*
COc1cccc(-c2cc(C(=O)Nc3ccc(N(C)C(C)=O)cc3)c3cc(Br)ccc3n2)c1 | -1 | -2 | 7 | 17 | -24 | 19* | 10 | 1.4*
COc1ccc(C2=Nn3c(nnc3-c3ccccc3OC)SC2)cc1OC | 7 | 16* | 47 | 15 | -117 | 38* | 46* | 1.5* | SMARCA2 conf=16*;VP16 Luc act=12*
O=C(C(=O)c1cc(Br)ccc1O)c1cc(Br)ccc1O | -4 | -7 | 29 | -18 | 39* | 87* | 44* | 1 | Gal4-VP16 ctr=7;COUP-TFII conf=10
COC(=O)[C@H](CC(C)C)N(CCCc1cn(Cc2ccc(C)cc2)nn1)S(=O)(=O)c1ccc(F)cc1Br | nt | -4 | nt | nt | 9 | nt | nt | nt
C=CC[n+]1c(/C=C2\C=Cc3cc(C)ccc3N2CC)ccc2ccccc21 | -10 | -9 | 90* | -31 | 75* | 45* | 64* | 6.1* | Gal4-VP16 ctr=18*;COUP-TFII conf=76*
Cc1ccc(S(=O)(=O)Cn2nnnc2C(C(C)C)N2CCSCC2)cc1 (centres undefined) | 0 | -2 | -2 | -4 | -7 | -1 | nt | nt
CCOC(=O)c1c(-c2ccccc2)[nH]c2ccc(O)cc12 | 1 | -1 | -4 | -5 | 11 | -2 | nt | nt
Clc1ccc(/C=N/Nc2nnc(Cl)c3ccccc23)cc1 | 3 | 4 | -62 | -12 | -5 | 2 | nt | nt
COc1cc(NC(=O)CN2C(=O)CN(C)C2=O)c(C)cc1[N+](=O)[O-] | -3 | 2 | 0 | 1 | 6 | -3 | nt | nt
COc1ccc(S(=O)(=O)Nc2ccc(-n3cccc3)cc2)cc1 | 0 | -1 | 1 | -8 | 9 | -1 | nt | nt
CCCC1CCC2(CCCN2CCOC(=S)Nc2ccccc2)CC1 (centres undefined) | nt | nt | nt | nt | 33 | nt | nt | nt
Cc1cc(-c2cn3ccccc3n2)c(C)n1-c1ccccc1 | 7 | 10* | -14 | -25 | -17 | 13* | 4 | 0 | SMARCA2 conf=5;VP16 Luc act=8.2*
Cc1ccc(NC(=S)NC(=O)C2CCCC2)cc1C | 5 | 4 | -23 | -14 | -33 | -3 | nt | nt
CCOc1ccc2[nH]c(=O)c(CN(Cc3ccco3)C(CC)c3nnnn3Cc3ccccc3)cc2c1 (centres undefined) | 3 | 1 | 4 | 86* | -8 | 24* | 12 | 0
COCCN1C(=O)CN(S(C)(=O)=O)CC1(C)C(=O)NCc1ccccc1 (centres undefined) | nt | -1 | nt | nt | 12 | -1 | nt | nt
O=C(NC(=S)NC(=O)c1ccccc1F)c1ccccc1F | 4 | 10.0* | 4 | 0 | -5 | 18* | 5 | 0 | SMARCA2 conf=0;VP16 Luc act=2
C=CCN(CC=C)C(=O)COC(=O)c1ccc(Sc2ncn[nH]2)c([N+](=O)[O-])c1 | 0 | -1 | 3 | -3 | 1 | 13* | 5 | 0
